Shown are actives, neighbours in structure and some others; about 0.37% of the full set was active somewhere.
Cdc42 wt: changes GTP binding to wildtype human Cdc42 | GST-Cdc42 beads, Bodipy-GTP binding, flow cytometry; actives lie on both sides | percent activity (GTP binding), % at 10 µM | 0.2% of 190,000 active;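 active = percent activity GTP binding at least 20 points away from the 100% baseline, either down as inhibitor or up as activator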;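 note: median bead fluorescence of bound Bodipy-FL-GTP at 100 nM; 0% = excess unlabeled GTP control and 100% = no compound control; below 100% means less GTP binding so inhibitor and above means activator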
Target sequence (P60953 whole entry, looked up): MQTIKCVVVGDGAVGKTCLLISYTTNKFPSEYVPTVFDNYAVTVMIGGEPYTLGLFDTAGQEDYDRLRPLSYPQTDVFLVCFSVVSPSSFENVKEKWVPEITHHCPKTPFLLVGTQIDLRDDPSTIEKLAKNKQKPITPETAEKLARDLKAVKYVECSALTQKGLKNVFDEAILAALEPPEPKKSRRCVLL
HRas wt GTP: modulators of GTP binding to human HRas wildtype. P01112. GST-Ras wt beads, Bodipy-FL-GTP binding, flow cytometry; actives lie on both sides. GTP binding activity, % at 10 µM. 0.14% of 190,000 active;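 active = GTP binding activity at least 20% away from the 100% baseline, either lowered as inhibitor or raised as activator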;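 note: 0% = unlabeled GTP competition control and 100% = no-compound control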
Target sequence (P01112 whole entry, looked up): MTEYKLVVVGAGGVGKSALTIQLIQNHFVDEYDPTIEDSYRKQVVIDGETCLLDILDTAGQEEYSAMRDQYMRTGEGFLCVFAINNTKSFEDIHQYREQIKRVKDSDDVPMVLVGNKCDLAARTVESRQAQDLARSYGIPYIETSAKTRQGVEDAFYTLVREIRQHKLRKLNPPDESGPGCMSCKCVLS
Rac1 mut GTP: human Rac1 activated mutant GTP binding change; P63000; GST-Rac1 activated beads, fluorescent GTP binding, flow cytometry; actives lie on both sides; 100% means binding = to untreated wells; percent activity (GTP binding), % at 10 µM; 0.11% of 190,000 active; AID 764;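 active = GTP binding at least 20 percentage points away from the 100% baseline, in either direction, so actives lie on both sides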
Rab2A wt mod: changes GTP binding to wildtype dog Rab2A, up or down | GST-Rab2 wt beads, Bodipy-GTP binding, flow cytometry | 0.19% of 190,000 active | AID 760 | GTP binding activity, % at 10 µM | P61105;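 active = GTP binding activity at least 20 points away from 100%, either lowered or raised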;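 note: 0% = beads with excess unlabeled GTP and 100% = no-compound control corrected for plate trend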
Rab7 wt GTP bind: alters GTP binding to wildtype dog Rab7; GTP binding activity (percent of control), % at 10 µM; GST-Rab7 beads, fluorescent GTP binding, flow cytometry; actives lie on both sides; untreated = 100%, excess cold GTP = 0%; 0.055% of 190,000 active;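 active = fluorescent GTP binding to Rab7 beads changed by at least 20 points from the 100% baseline, either direction, mostly lower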;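 note: median green fluorescence of bound Bodipy-FL-GTP per Rab7 bead population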
Rac1 wt modul: human Rac1 wildtype GTP binding, inhibitors and activators; 0.27% of 190,000 active; GTP binding activity (% of control), % at 10 µM; P63000; GST-Rac1 beads, fluorescent GTP binding, flow cytometry; actives lie on both sides; 0 = cold GTP competed, 100 = untreated;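 active = GTP binding activity at least 20 points away from the 100% control level, either lower or higher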
* = called active by the depositor.

`CCOc1ccc(S(=O)(=O)Nc2ccc(O)c(Sc3ncn[nH]3)c2)cc1` gave Cdc42 wt 98.0, HRas wt GTP 99.0, Rac1 mut GTP 97.0, Rab2A wt mod 99.0, Rab7 wt GTP bind 99.0 and Rac1 wt modul 101.0.
Screening O=C(CSc1ccc2nnc(-c3cccs3)n2n1)N1CCCC1 returned Cdc42 wt 82.0, HRas wt GTP 84.0, Rac1 mut GTP 88.0, Rab2A wt mod 85.0, Rab7 wt GTP bind 96.0 and Rac1 wt modul 73.0*.
O=C(O)c1ccccc1C(=O)NCc1cccnc1 was read as Cdc42 wt 99.0, HRas wt GTP 101.0, Rac1 mut GTP 102.0, Rab2A wt mod 100.0, Rab7 wt GTP bind 97.0 and Rac1 wt modul 104.0.
For CCC(OC(=O)c1cc2sccc2n1C)C(=O)NCc1ccco1 (stereo not given) the results were Cdc42 wt 40.0*, HRas wt GTP 44.0*, Rac1 mut GTP 37.0*, Rab2A wt mod 36.0*, Rab7 wt GTP bind 22.0* and Rac1 wt modul 37.0*.
Screening CN(/N=C/c1ccc(Br)o1)C1=NS(=O)(=O)c2ccccc21 returned Cdc42 wt 83.0, HRas wt GTP 86.0, Rac1 mut GTP 89.0, Rab2A wt mod 82.0, Rab7 wt GTP bind 91.0 and Rac1 wt modul 77.0*.
`CCN1/C(=C\C=C2\C(=O)N(c3ccccc3)C(=S)N2C)Sc2ccccc21` gave Cdc42 wt 83.0, HRas wt GTP 78.0*, Rac1 mut GTP 85.0, Rab2A wt mod 87.0, Rab7 wt GTP bind 83.0 and Rac1 wt modul 83.0.
CC(Sc1nnc(NC2CCCCC2)s1)C(=O)Nc1ccc2c(c1)C(=O)c1ccccc1C2=O (stereo not given) was read as Cdc42 wt 89.0, HRas wt GTP 82.0, Rac1 mut GTP 88.0, Rab2A wt mod 77.0*, Rab7 wt GTP bind 84.0 and Rac1 wt modul 75.0*.
`C(=N\Nc1nn2cnnc2c2ccccc12)/c1ccco1` gave Cdc42 wt 77.0*, HRas wt GTP 75.0*, Rac1 mut GTP 89.0, Rab2A wt mod 72.0*, Rab7 wt GTP bind 87.0 and Rac1 wt modul 88.0.
Screening COc1ccc(/C=N/n2c(N)c(S(=O)(=O)c3cccs3)c3nc4ccccc4nc32)cc1OC returned Cdc42 wt 61.0*, HRas wt GTP 56.0*, Rac1 mut GTP 74.0*, Rab2A wt mod 49.0*, Rab7 wt GTP bind 75.0* and Rac1 wt modul 57.0*.
For CCNc1cc2n(c(=O)n1)CCc1cc(OC)c(OC)cc1-2 the results were Cdc42 wt 88.0, HRas wt GTP 86.0, Rac1 mut GTP 87.0, Rab2A wt mod 86.0, Rab7 wt GTP bind 87.0 and Rac1 wt modul 86.0.
`CCCc1nnc(SCC(=O)N2CCCC2)n1Cc1ccco1` gave Cdc42 wt 96.0, HRas wt GTP 97.0, Rac1 mut GTP 94.0, Rab2A wt mod 98.0, Rab7 wt GTP bind 101.0 and Rac1 wt modul 96.0.
Screening Cc1ccc(-n2c(-c3cnccn3)n[nH]c2=S)c(Br)c1 returned Cdc42 wt 79.0*, HRas wt GTP 80.0, Rac1 mut GTP 80.0, Rab2A wt mod 82.0, Rab7 wt GTP bind 84.0 and Rac1 wt modul 81.0.
CN1CCN(C(=S)c2cn(CCOc3ccccc3)c3ccccc23)CC1 was read as Cdc42 wt 97.0, HRas wt GTP 95.0, Rac1 mut GTP 96.0, Rab2A wt mod 95.0, Rab7 wt GTP bind 94.0 and Rac1 wt modul 100.0.
Cc1nc2nc(SCC(=O)NCCN3CCOCC3)nn2c(C)c1Cc1ccccc1 was read as Cdc42 wt 99.0, HRas wt GTP 100.0, Rac1 mut GTP 100.0, Rab2A wt mod 100.0, Rab7 wt GTP bind 100.0 and Rac1 wt modul 103.0.
O=C(O)CSc1ncccc1C(=O)O was read as Cdc42 wt 104.0, HRas wt GTP 102.0, Rac1 mut GTP 101.0, Rab2A wt mod 99.0, Rab7 wt GTP bind 98.0 and Rac1 wt modul 103.0.
CN1CCC(N(C)C(=O)CCc2nc3ccccc3n2-c2ccccc2)CC1 was read as Cdc42 wt 97.0, HRas wt GTP 100.0, Rac1 mut GTP 96.0, Rab2A wt mod 99.0, Rab7 wt GTP bind 107.0 and Rac1 wt modul 98.0.

Source: PubChem BioAssay
